PubChem BioAssay (NCI)
Several values for one entry are separate records, joined by “and”; a condition that tells them apart may be missing. Identical values can stand only once. This is part of a sample that, as a whole, favours compounds with a hit. Of some 83,000 tested, about 20% had one in any assay.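 Testing used 96-well plates and a 48-hour single-concentration exposure. Example: -40 means 40% of the starting cells died.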 Activity calls are given as the source filed them. How the source made its calls: active means growth percent below 10; inactive means the rest.

What was measured:
Test in all cases: NCI-60 one-dose screen, 48 h (100 = growth as untreated, 0 = no growth, -100 = all killed)
Conditions in all cases: 10 µM unless noted
NCI-H23 lung = test system: NCI-H23 lung
NCI-H226 lung = test system: NCI-H226 lung
NCI-H322M lung = test system: NCI-H322M lung
HOP-62 NSCLC = test system: HOP-62 NSCLC
NCI-H460 lung = test system: NCI-H460 lung
HOP-92 NSCLC = test system: HOP-92 NSCLC
NCI-H522 lung = test system: NCI-H522 lung
A549/ATCC NSCLC = test system: A549/ATCC NSCLC
786-0 renal = test system: 786-0 renal
COLO 205 colon = test system: COLO 205 colon
DU-145 prostate = test system: DU-145 prostate
K-562 leukemia = test system: K-562 leukemia
MALME-3M melanoma = test system: MALME-3M melanoma
MDA-MB-231 breast = test system: MDA-MB-231 breast
RXF 393 renal = test system: RXF 393 renal
SF-268 CNS = test system: SF-268 CNS
SF-295 CNS = test system: SF-295 CNS
SF-539 CNS = test system: SF-539 CNS
UACC-257 melanoma = test system: UACC-257 melanoma
M14 melanoma = test system: M14 melanoma

| Compound | growth (NCI-H23 lung) | growth (NCI-H226 lung) | growth (NCI-H322M lung) | growth (HOP-62 NSCLC) | growth (NCI-H460 lung) | growth (HOP-92 NSCLC) | growth (NCI-H522 lung) | growth (A549/ATCC NSCLC) | growth (786-0 renal) | growth (COLO 205 colon) | growth (DU-145 prostate) | growth (K-562 leukemia) | growth (MALME-3M melanoma) | growth (MDA-MB-231 breast) | growth (RXF 393 renal) | growth (SF-268 CNS) | growth (SF-295 CNS) | growth (SF-539 CNS) | growth (UACC-257 melanoma) | growth (M14 melanoma) |
| --- | --- | --- | --- | --- | --- | --- | --- | --- | --- | --- | --- | --- | --- | --- | --- | --- | --- | --- | --- | --- |
| CN(C)c1ccc(N)cc1 | 96.6% (inactive) and 10.7% (inactive) | 101% (inactive) and 82.3% (inactive) | 95.3% (inactive) and 111% (inactive) | 93.7% (inactive) and 47.1% (inactive) | 103% (inactive) and 54.2% (inactive) | 98.1% (inactive) and 41.6% (inactive) | 85.1% (inactive) | 97.2% (inactive) and 33.1% (inactive) | 109% (inactive) | 103% (inactive) and 43.1% (inactive) | 113% (inactive) and 58.4% (inactive) | 83.7% (inactive) and 44.9% (inactive) | 115% (inactive) and 95.7% (inactive) | 88% (inactive) and 58.6% (inactive) | 109% (inactive) and 84.7% (inactive) | 97.9% (inactive) and 65.8% (inactive) | 110% (inactive) and 59.9% (inactive) | 104% (inactive) and 67% (inactive) | 92.5% (inactive) and 4.45% (active) | 101% (inactive) |
| O=[N+]([O-])c1cc(Cl)c(Cl)cc1Cl | 105% (inactive) and 107% (inactive) | 114% (inactive) and 108% (inactive) | 116% (inactive) and 123% (inactive) | 112% (inactive) and 107% (inactive) | 110% (inactive) and 108% (inactive) | 110% (inactive) | 134% (inactive) and 110% (inactive) | 88.7% (inactive) and 111% (inactive) | 111% (inactive) and 112% (inactive) | 117% (inactive) and 106% (inactive) | 111% (inactive) and 121% (inactive) | 114% (inactive) and 110% (inactive) | 115% (inactive) and 126% (inactive) | 99.7% (inactive) and 124% (inactive) | 142% (inactive) and 111% (inactive) | 105% (inactive) and 114% (inactive) | 97.8% (inactive) and 112% (inactive) | 82.4% (inactive) and 102% (inactive) | 80.1% (inactive) and 111% (inactive) | 102% (inactive) and 114% (inactive) |
| COc1ccc2c(c1)c(-c1nc(-c3c[nH]c4ncccc34)cs1)cn2CCCCN1CCOCC1 | 69.9% (inactive) | 70.3% (inactive) | 57.2% (inactive) | 37.1% (inactive) | 4.29% (active) | 43% (inactive) | 39.9% (inactive) | 49.7% (inactive) | -43.7% (active) | -100% (active) | 48.9% (inactive) | -65.2% (active) | -66.7% (active) | 23.4% (inactive) | 31.9% (inactive) | 52.4% (inactive) | 13.1% (inactive) | 49.3% (inactive) | 79.5% (inactive) | -53.5% (active) |
| Cc1cc2c(cc1-c1ccnc(/C=C/C(=O)O)c1)C(C)(C)CCC2(C)C | 88.1% (inactive) | 78.8% (inactive) | 106% (inactive) | 96.8% (inactive) | 85.3% (inactive) | 56.5% (inactive) | 76.2% (inactive) | 77.1% (inactive) | 79.6% (inactive) | 124% (inactive) | 105% (inactive) | 85.5% (inactive) | 64.8% (inactive) | 75.5% (inactive) | 79.4% (inactive) | 86.6% (inactive) | 88.6% (inactive) | 78.2% (inactive) | 87.4% (inactive) | 78.2% (inactive) |
| CCC1CCC(=O)O1 (stereo not given) | 110% (inactive) and 111% (inactive) | 97.4% (inactive) and 110% (inactive) | 102% (inactive) and 104% (inactive) | 96.9% (inactive) and 115% (inactive) | 103% (inactive) and 110% (inactive) | 123% (inactive) | 85.1% (inactive) and 105% (inactive) | 112% (inactive) and 105% (inactive) | 98.1% (inactive) and 107% (inactive) | 104% (inactive) and 125% (inactive) | 112% (inactive) and 116% (inactive) | 110% (inactive) and 119% (inactive) | 98.2% (inactive) and 116% (inactive) | 106% (inactive) and 112% (inactive) | 101% (inactive) and 124% (inactive) | 106% (inactive) and 110% (inactive) | 119% (inactive) | 98.7% (inactive) and 106% (inactive) | 105% (inactive) | 107% (inactive) and 114% (inactive) |
| N#CC(C#N)=Cc1cccc(F)c1 | 102% (inactive) | 103% (inactive) | 104% (inactive) | 95.2% (inactive) | 105% (inactive) | 130% (inactive) | 99.4% (inactive) | 100% (inactive) | 103% (inactive) | 115% (inactive) | 105% (inactive) | 96.8% (inactive) | 110% (inactive) | 109% (inactive) | 110% (inactive) | 99.7% (inactive) | 105% (inactive) | 105% (inactive) | 107% (inactive) | 107% (inactive) |
| C#COc1cccc(Nc2ncnc3cc(NC(=O)CF)ccc23)c1 | 81.4% [6.25 µM] (inactive) | 83.4% [6.25 µM] (inactive) | 70.5% [6.25 µM] (inactive) | 30.3% [6.25 µM] (inactive) | 21.4% [6.25 µM] (inactive) | 47.7% [6.25 µM] (inactive) | -25.3% [6.25 µM] (active) | 40% [6.25 µM] (inactive) | 30.7% [6.25 µM] (inactive) | 13.2% [6.25 µM] (inactive) | 76.1% [6.25 µM] (inactive) | 7.01% [6.25 µM] (active) | 60.9% [6.25 µM] (inactive) | 50.9% [6.25 µM] (inactive) | 84.4% [6.25 µM] (inactive) | 51.8% [6.25 µM] (inactive) | 29.9% [6.25 µM] (inactive) | 29.3% [6.25 µM] (inactive) | 40.4% [6.25 µM] (inactive) | 18.7% [6.25 µM] (inactive) |
| CC/C(Cc1ccccc1)=C(\c1ccc(OCCN2CCCC2)cc1)c1ccc(OC(=O)NCc2ccccc2)cc1 | 90.8% (inactive) | 92.1% (inactive) | 84.9% (inactive) | 76.7% (inactive) | -45.2% (active) | 38.6% (inactive) | 81.5% (inactive) | 42.4% (inactive) | 20.7% (inactive) | -66.6% (active) | 61.1% (inactive) | -39.1% (active) | -59.6% (active) | 51.6% (inactive) | 56.5% (inactive) | 67.7% (inactive) | 86.2% (inactive) | 59% (inactive) | 58.1% (inactive) | -60.7% (active) |
| CC1(C)S[C@H]2CC[C@H]3OC(=O)[C@@H]1N23 | 94.7% (inactive) | 98.1% (inactive) | 98.7% (inactive) | 104% (inactive) | 110% (inactive) | 77.9% (inactive) | 88.9% (inactive) | 96.6% (inactive) | 106% (inactive) | 137% (inactive) | 116% (inactive) | 111% (inactive) | 101% (inactive) | 121% (inactive) | 103% (inactive) | 113% (inactive) | 88% (inactive) | 104% (inactive) | 116% (inactive) | 106% (inactive) |
| Nc1ccc2c(c1)Cc1cc(N)ccc1-2 | 92.3% (inactive) | 91.4% (inactive) | 90% (inactive) | 87.1% (inactive) | 93.1% (inactive) | 76.5% (inactive) | 92.8% (inactive) | 84.3% (inactive) | 105% (inactive) | 90% (inactive) | 107% (inactive) | 112% (inactive) | 85.7% (inactive) | 75.6% (inactive) | 87.9% (inactive) | 95.4% (inactive) | 100% (inactive) | 96.8% (inactive) | 91.3% (inactive) | 92.7% (inactive) |
| C[C@]12CCC3[C@@H](C[C@@H]4SC(Nc5ccccc5)=N[C@@]45CC(=O)CC[C@]35C)[C@@H]1CCC2=O (stereo not given in full) | 42.5% (inactive) | 49.4% (inactive) | 58.2% (inactive) | 12.6% (inactive) | -13% (active) | -18.2% (active) | -66% (active) | 33.5% (inactive) | -45% (active) | -46.3% (active) | -14.7% (active) | 1.87% (active) | 8.73% (active) | 5.67% (active) | -63.8% (active) | 27% (inactive) | 24.2% (inactive) | -44.8% (active) | 3.21% (active) | 0.48% (active) |
| Cc1cc(Br)c([N+](=O)[O-])cc1[N+](=O)[O-] | 98.6% (inactive) | 95.5% (inactive) | 132% (inactive) | 100% (inactive) | 97.5% (inactive) | 134% (inactive) | -28% (active) | 101% (inactive) | 103% (inactive) | 72.9% (inactive) | 89.4% (inactive) | 75% (inactive) | 128% (inactive) | 97.8% (inactive) | 103% (inactive) | 97.2% (inactive) | 114% (inactive) | 97.9% (inactive) | 98.7% (inactive) | 96.2% (inactive) |
| COC1C(O)CC(OC2CC(Oc3cc4cc5c(c(O)c4c(O)c3C)C(=O)[C@@H](OC3CC(OC4CC(OC6CC(C)(O)C(OC(C)=O)C(C)O6)C(O)C(C)O4)C(O)C(C)O3)[C@H]([C@H](OC)C(=O)[C@@H](O)[C@@H](C)O)C5)OC(C)C2OC(C)=O)OC1C (stereo not given in full) | -44.1% (active) | -10.6% (active) | -2.53% (active) | -11.7% (active) | -25.7% (active) | -19.7% (active) | -50.6% (active) | -64.2% (active) | 1.26% (active) | -57.6% (active) | -18.3% (active) | -14.9% (active) | -91.6% (active) | -8.36% (active) | -49.6% (active) | -10.5% (active) | -16.2% (active) | -73.9% (active) | -31.7% (active) | -86.3% (active) |
| Cc1ccccc1-n1c(/C=C\c2ccccn2)nc2ccccc2c1=O | 55.5% (inactive) | 97.8% (inactive) | 44.9% (inactive) | 107% (inactive) | 68% (inactive) | 41.2% (inactive) | 54.8% (inactive) | 80.4% (inactive) | -1.31% (active) | 94.2% (inactive) | 21.3% (inactive) | 23.8% (inactive) | 59.5% (inactive) | 77.1% (inactive) | 7.42% (active) | 61.7% (inactive) | 74.4% (inactive) | 82.8% (inactive) | 81.8% (inactive) | 64.9% (inactive) |
